# The list is a sample of the results.
# aSyn 5UTR act = Activators via SNCA 5'UTR binding, MLPCN; alpha-synuclein 5'UTR reporter, activators screen; activity score, % (tested at 7.5 µM), hits read low; 7.1% of 300,000 active; in the data active = activity score below about -60%
# Numbers stand for hits; 0 = inactive.
SMILES,aSyn 5UTR act
CCOC(=O)c1c(C)[nH]c(C(=O)OCCOc2ccccc2C)c1C,-132
Cc1cc(/C=C2/SC(=O)N(CC(=O)N3CCOCC3)C2=O)c(C)n1-c1ccccc1F,-143
Fc1ccc(SCCc2ccccn2)cc1,-97
ONC(=Nc1ccc(Cl)cc1)c1ccc(Cl)cc1,-100
Cc1ccc(C(NC(=O)NCCCN2CCOCC2)=C(Cl)Cl)cc1F,-70
COc1ccc(-n2ncc3c(NCCN4CCOCC4)ncnc32)cc1,-69
Cn1nccc1C(=O)Nc1ccc(Cl)cc1,-63
NNC(=O)c1[nH]c2ccc(Cl)cc2c1-c1ccccc1,0
CC(=O)c1c(CSc2ccccc2)oc2ccc(O)c(CN(C)C)c12,-62.7
COc1ccc(Cl)cc1C(=O)Nc1ccc2c(c1)OCCO2,-104
CC1CCc2c(sc(NC(=O)CSc3ncn[nH]3)c2C#N)C1 (configuration not stated),0
CN(C)c1ccc(NC(=S)NC23CC4CC(CC(C4)C2)C3)cc1,-129
CCOC(=O)CN1C(=O)S/C(=C/c2cc(C)n(-c3ccccn3)c2C)C1=O,-149.8
COc1ccccc1CN=c1c([N+](=O)[O-])nn(-c2ccc3c(c2)OCCO3)n1O,-132
O=C(NCc1ccco1)Nc1ccc(Br)cc1,-118.6
CCN(CC(=O)Nc1ccc2c(c1)OCCO2)C(=O)c1ccc(Cl)cc1Cl,-111.7
C=CCn1c(C)cc(C2=NNC(=NCc3ccccc3)SC2)c1C,-181.6
Cc1cc(C)c(NN=c2c(=O)c3ccccc3c2=O)c(C)c1,-125
OCCN(CC#CCn1c2ccccc2c2ccccc21)CCO,0
Cc1nn(C)cc1/C=C/C(=O)c1ccc(O)cc1,-229
Cc1ccccc1COc1ccc(/C=C(\C#N)C(N)=O)cc1,-105
Cc1ccc(/C=N/NC(=O)c2nnn(-c3nonc3N)c2-c2cccs2)cc1,0
CCc1ccc(C(=O)Cn2ccsc2=N)cc1,-101.5
CCOC(=O)CSC1=NC(=O)/C(=C\c2ccc(OC(C)=O)cc2)S1,-131.2
CCOC(=O)c1sc(=NC(=O)c2ccccc2Br)n(C)c1C,-101
SMILES,aSyn 5UTR act
CCOC(=O)c1ccc(N/C=C/C(=O)c2ccco2)cc1,-85.0
S=C(NCCN1CCOCC1)N/N=C/c1c2ccccc2cc2ccccc12,-74.1
O=C(NNC(=S)Nc1ccccc1)c1cccs1,-231
COc1ccc(NC(=O)c2oc3ccccc3c2C)c(OC)c1,-216
Cc1cc(C)c2nc(SCC(=O)N3CC(=O)Nc4ccccc43)c(C#N)cc2c1,0
CC(C)c1ccc(/C=C2\SC(=O)N(CC(=O)NC3CCS(=O)(=O)C3)C2=O)cc1 (configuration not stated),-90
Cc1cccc(NC(=O)c2onc3c2CCCC3)c1C,-162
O=C(Nc1ccc2c(c1)C(=O)OC2)c1ccc(Cl)cc1Cl,-75
CN(C)/C=N/C(=S)Nc1ccc(Br)cc1F,-108
COc1ccc(/C(N)=N/OC(=O)/C=C/c2ccccc2)cc1,-88
COc1cc2c(cc1OC)CN(c1ccc3ccccc3n1)CC2,-189
C=CCn1c(SCC(=O)c2[nH]c(C)c(C(=O)OCC)c2C)nc2scc(-c3ccc(OC)c(OC)c3)c2c1=O,0
COC(=O)c1ccc2c(c1)C(C)(C)C(/C=C/c1ccc(OC)c(OC)c1OC)=[N+]2C,0
CCOc1ccc(Nc2n[nH]c(=S)s2)cc1,-112
COc1ccc(CN=C2NN=C(c3ccccc3)CS2)cc1,-113.9
Cc1cc(CC(C)C)n(-c2nc3ccccc3c(=O)n2OCc2ccccc2)n1,-74.7
CCCCCCSc1ccc(-c2nc3ccccn3c2NCCCC)cc1,-113
CC(=O)OCC1OC(n2cc(F)c(=O)[nH]c2=O)C(OC(C)=O)C1OC(C)=O (configuration not stated),-181
COc1ccc(/C=C/C(=O)c2c(O)cc(C)oc2=O)c(OC)c1,-230.3
Cc1ccc(C(=O)Nc2ccc3nc(C)sc3c2)s1,-206.4
Cc1ccsc1/C=N/N1CCN(c2ccccn2)CC1,-94
CSc1ccccc1NC(=O)COc1ccc(Cl)cc1C,-63
O=C(Oc1ccc(F)cc1C(=O)/C=C/c1cccs1)c1cccc([N+](=O)[O-])c1,-87
CC(C)(C)c1csc(NC(=O)c2ccc3nccnc3c2)n1,-178
CC(C)OC(=O)/C(C#N)=C/c1ccc(-c2ccc(SC(F)F)cc2)o1,-88
SMILES,aSyn 5UTR act
COC(=O)c1sccc1NC(=O)c1csc(C)c1,-80
COc1ccc(C(=O)NCCn2cc(SCC(=O)Nc3nnc(C)s3)c3ccccc32)cc1,-69
Cc1cccc(CSc2cn(CC(=O)N3CCOCC3)c3ccccc23)c1,-130
COc1ccc(/C=C/c2cc(C(F)(F)F)on2)cc1,-157
COc1ccc(OC)c(NC(=O)c2ccccc2OC(C)=O)c1,-69
CN1CCN(c2nc(-c3ccc(Cl)s3)cs2)CC1,-84
O=C(OCc1nc2ccccc2s1)c1ccc(Br)s1,-72
Cc1nc(NC(=O)CCc2ccccc2)ccc1Br,-145.1
CCC(=O)Nc1ccc(-c2ccc(N3CCC(C)CC3)nn2)cc1,-96
CC(=O)c1c(C)[nH]c(C(=O)Nc2nc(-c3ccccc3)c(C)s2)c1C,-76
Cc1ccc(NC(=O)CN2CCCCCC2)cc1[N+](=O)[O-],-90
O=C1NC(=O)/C(=C\c2ccc(O)cc2O)S1,-77
Cc1ccc(NCCC(=O)c2ccccc2)cc1Cl,-133.9
COc1ccc(CSc2nnc(SCc3ccc([N+](=O)[O-])cc3)s2)cc1,-121.6
COc1ccc(Nc2nc(-c3sc(C)nc3C)cs2)c(OC)c1,-124
Fc1ccc(Nc2ccnc(Nc3ccc(F)cc3)n2)cc1,-93
C/C(=N\O)c1sc(-c2ccccc2)nc1C,-139.6
CCOc1cc(/C=C2/SC(=S)N(C)C2=O)ccc1Oc1ccc([N+](=O)[O-])cc1[N+](=O)[O-],-62
O=C(N/N=C/c1sc2ccccc2c1O)c1cccc2ccccc12,0
O=C(/C=C/Nc1ccc(Nc2ccccc2)cc1)c1cccs1,-170
Cc1cccc(NC(=O)C2C3CCCCC32)c1 (configuration not stated),-117
CCOC(=O)c1ccc(Nc2cc(C)nc(-c3ccccc3)n2)cc1,-213
Cc1cc(NC(=O)c2cccs2)ncc1NC(=O)c1cccc(F)c1,-129
COc1cccc(/C=C/C(=O)OC(C)C(=O)Nc2c(C)n(C)n(-c3ccccc3)c2=O)c1 (configuration not stated),-112
CC(C)(C)c1ccc(-c2csc(NC(=O)CN3C(=O)NC4(CCCCC4)C3=O)n2)cc1,-78.7
SMILES,aSyn 5UTR act
O=C(/C=C/c1ccc(F)cc1)N1CCCc2ccccc21,-65
Cc1cnc(NC(=O)c2sc3ccccc3c2Cl)s1,0
CN(C)c1ccc(/C=N/NC(=O)c2ccccc2)cc1,-120
N/C(=N\OC(=O)c1ccc(Br)cc1)c1ccncc1,-110
COc1ccc(N/N=C(\C#N)C(=N)N2CCCCC2)cc1,-82
O=c1c2ccc(Cl)cc2nc(-c2cccc(C(F)(F)F)c2)n1O,0
O=C(Nc1ccccc1)N1CCC(c2ccccc2)C1 (configuration not stated),-141.0
Cc1nc(N)sc1-c1csc(Nc2ncccn2)n1,-136
CCCC(C)C(=O)Nc1nc(C)c(-c2csc(Nc3cc(OC)ccc3OC)n2)s1 (configuration not stated),0
CCC(=O)Oc1ccc(C(=O)Nc2ccc3c(c2)OCO3)cc1,-72.1
O=C(Nc1ccc([N+](=O)[O-])cc1)C(Cc1ccccc1)N1C(=O)c2cccc3cccc(c23)C1=O (configuration not stated),0
CN1CCN(/N=C/c2ccc(Br)cc2)CC1,-118

# Source: PubChem
